Among all 5,500 compounds or so, about 2,000 (36%) were called active. Not shown: some 18% with an inconclusive outcome. No stated cut-off is given here; in the data, active means normalized growth mostly below about 0.91 (no sharp cut-off); inconclusive means no clear call, values can overlap the other calls; inactive means mostly above about 0.92. This is one part of the list.
Assay: chemical genetic growth profiling, strain panel (AID 1159580);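 further: tested at 20 µM; growth read once vehicle control cultures reached saturation at 30 °C; 1 = growth at the plate median or of vehicle wells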
Settings: growth OD

Measured: normalized growth

COc1ccc2c3c([nH]c2c1)C(C)=NCC3
inactive: S. cerevisiae deletion strains, locus YKL009W, strain mrt4, stronger effect = lower value 1.02 | S. cerevisiae deletion strains, locus YKL068W, stronger effect = lower value 0.999 | S. cerevisiae deletion strains, locus YKL085W, strain MDH1 (second series), stronger effect = lower value 0.996 | S. cerevisiae deletion strains, locus YKL085W, strain MDH1, stronger effect = lower value 0.996 | S. cerevisiae deletion strains, locus YKL160W, strain elf1, stronger effect = lower value 1.01 | S. cerevisiae deletion strains, locus YKL190W, strain CNB1, stronger effect = lower value 1.01 | S. cerevisiae deletion strains, locus YKR001C, strain vps1, stronger effect = lower value 0.975 | S. cerevisiae deletion strains, locus YKR026C, strain gcn3, stronger effect = lower value 1.01 | S. cerevisiae deletion strains, locus YKR091W, strain srl3, stronger effect = lower value 0.999 | S. cerevisiae deletion strains, locus YLL001W, strain dnm1, stronger effect = lower value 1.01 | S. cerevisiae deletion strains, locus YLL026W, stronger effect = lower value 0.987 | S. cerevisiae deletion strains, locus YLL041C, strain sdh2, stronger effect = lower value 1.01 | S. cerevisiae deletion strains, locus YLR027C, strain aat2, stronger effect = lower value 1 | S. cerevisiae deletion strains, locus YLR039C, strain RIC1, stronger effect = lower value 1.02 | S. cerevisiae deletion strains, locus YLR058C, strain SHM2, stronger effect = lower value 1.01 | S. cerevisiae deletion strains, locus YLR102C, strain apc9, stronger effect = lower value 0.987 | S. cerevisiae deletion strains, locus YLR113W, strain HOG1, stronger effect = lower value 0.993 | S. cerevisiae deletion strains, locus YLR221C, strain rsa3, stronger effect = lower value 1 | S. cerevisiae deletion strains, locus YLR258W, strain gsy2, stronger effect = lower value 0.999 | S. cerevisiae deletion strains, locus YLR262C, strain YPT6 (second series), stronger effect = lower value 0.983 | S. cerevisiae deletion strains, locus YLR262C, strain YPT6, stronger effect = lower value 1.03 | S. cerevisiae deletion strains, locus YLR268W, strain sec22, stronger effect = lower value 0.979 | S. cerevisiae deletion strains, locus YLR320W, strain mms22, stronger effect = lower value 0.988 | S. cerevisiae deletion strains, locus YLR330W, strain CHS5, stronger effect = lower value 1 | S. cerevisiae deletion strains, locus YLR342W, strain FKS1 (second series), stronger effect = lower value 1.01 | S. cerevisiae deletion strains, locus YLR342W, strain FKS1, stronger effect = lower value 0.972 | S. cerevisiae deletion strains, locus YLR357W, strain rsc2, stronger effect = lower value 0.991 | S. cerevisiae deletion strains, locus YLR370C, strain arc18, stronger effect = lower value 1 | S. cerevisiae deletion strains, locus YLR371W, strain rom2, stronger effect = lower value 0.976 | S. cerevisiae deletion strains, locus YLR384C, strain iki3, stronger effect = lower value 1 | S. cerevisiae deletion strains, locus YLR418C, strain cdc73, stronger effect = lower value 0.98 | S. cerevisiae deletion strains, locus YML016C, strain PPZ1, stronger effect = lower value 1 | S. cerevisiae deletion strains, locus YML032C, strain rad52, stronger effect = lower value 0.993 | S. cerevisiae deletion strains, locus YML120C, strain ndi1, stronger effect = lower value 0.986 | S. cerevisiae deletion strains, locus YML124C, strain tub3, stronger effect = lower value 0.987 | S. cerevisiae deletion strains, locus YMR058W, strain fet3, stronger effect = lower value 1.02 | S. cerevisiae deletion strains, locus YMR078C, strain ctf18, stronger effect = lower value 0.996 | S. cerevisiae deletion strains, locus YMR125W, strain sto1, stronger effect = lower value 1 | S. cerevisiae deletion strains, locus YMR129W, stronger effect = lower value 0.981 | S. cerevisiae deletion strains, locus YMR205C, strain PFK2, stronger effect = lower value 1.01 | S. cerevisiae deletion strains, locus YMR223W, strain ubp8, stronger effect = lower value 0.99 | S. cerevisiae deletion strains, locus YMR231W, strain pep5, stronger effect = lower value 0.999 | S. cerevisiae deletion strains, locus YMR263W, strain SAP30, stronger effect = lower value 1.01 | S. cerevisiae deletion strains, locus YMR307W, strain GAS1, stronger effect = lower value 1.04 | S. cerevisiae deletion strains, locus YNL067W, strain RPL9B, stronger effect = lower value 0.999 | S. cerevisiae deletion strains, locus YNL071W, strain lat1, stronger effect = lower value 1 | S. cerevisiae deletion strains, locus YNL128W, strain TEP1, stronger effect = lower value 1.01 | S. cerevisiae deletion strains, locus YNL153C, strain GIM3, stronger effect = lower value 0.997 | S. cerevisiae deletion strains, locus YNL183C, strain NPR1, stronger effect = lower value 0.934 | S. cerevisiae deletion strains, locus YNL209W, strain ssb2, stronger effect = lower value 1 | S. cerevisiae deletion strains, locus YNL233W, strain BNI4, stronger effect = lower value 0.999 | S. cerevisiae deletion strains, locus YNL248C, strain rpa49, stronger effect = lower value 1 | S. cerevisiae deletion strains, locus YNL250W, strain rad50, stronger effect = lower value 0.983 | S. cerevisiae deletion strains, locus YNL271C, strain bni1, stronger effect = lower value 0.984 | S. cerevisiae deletion strains, locus YNL298W, strain CLA4, stronger effect = lower value 0.971 | S. cerevisiae deletion strains, locus YNL307C, strain MCK1, stronger effect = lower value 0.987 | S. cerevisiae deletion strains, locus YNL322C, strain KRE1 (second series), stronger effect = lower value 1 | S. cerevisiae deletion strains, locus YNL322C, strain KRE1, stronger effect = lower value 1.01 | S. cerevisiae deletion strains, locus YNR049C, strain mso1, stronger effect = lower value 0.999 | S. cerevisiae deletion strains, locus YNR052C, strain pop2, stronger effect = lower value 0.989 | S. cerevisiae deletion strains, locus YOL006C, strain TOP1, stronger effect = lower value 1.02 | S. cerevisiae deletion strains, locus YOL012C, strain htz1 0.706 | S. cerevisiae deletion strains, locus YOL147C, strain pex11, stronger effect = lower value 0.99 | S. cerevisiae deletion strains, locus YOR001W, strain rrp6, stronger effect = lower value 1.01 | S. cerevisiae deletion strains, locus YOR061W, strain CKA2, stronger effect = lower value 1 | S. cerevisiae deletion strains, locus YOR069W, strain VPS5, stronger effect = lower value 1.01 | S. cerevisiae deletion strains, locus YOR070C, strain gyp1, stronger effect = lower value 0.991 | S. cerevisiae deletion strains, locus YOR080W, strain dia2, stronger effect = lower value 0.997 | S. cerevisiae deletion strains, locus YOR083W, strain WHI5, stronger effect = lower value 0.991 | S. cerevisiae deletion strains, locus YOR106W, strain vam3, stronger effect = lower value 1.01 | S. cerevisiae deletion strains, locus YOR136W, strain idh2, stronger effect = lower value 0.983 | S. cerevisiae deletion strains, locus YOR144C, strain elg1, stronger effect = lower value 0.983 | S. cerevisiae deletion strains, locus YOR184W, strain ser1, stronger effect = lower value 0.994 | S. cerevisiae deletion strains, locus YOR231W, strain MKK1, stronger effect = lower value 0.987 | S. cerevisiae deletion strains, locus YOR265W, strain rbl2, stronger effect = lower value 1 | S. cerevisiae deletion strains, locus YOR270C, strain vph1, stronger effect = lower value 0.997 | S. cerevisiae deletion strains, locus YOR290C, strain snf2, stronger effect = lower value 1.01 | S. cerevisiae deletion strains, locus YOR316C, strain cot1, stronger effect = lower value 0.987 | S. cerevisiae deletion strains, locus YPL051W, strain arl3, stronger effect = lower value 0.999 | S. cerevisiae deletion strains, locus YPL055C, strain LGE1, stronger effect = lower value 1.03 | S. cerevisiae deletion strains, locus YPL078C, strain atp4, stronger effect = lower value 1 | S. cerevisiae deletion strains, locus YPL106C, strain sse1, stronger effect = lower value 0.991 | S. cerevisiae deletion strains, locus YPL240C, strain hsp82, stronger effect = lower value 0.996 | S. cerevisiae deletion strains, locus YPL241C, strain CIN2, stronger effect = lower value 1 | S. cerevisiae deletion strains, locus YPL256C, strain CLN2, stronger effect = lower value 0.976 | S. cerevisiae deletion strains, locus YPR119W, strain clb2, stronger effect = lower value 0.995 | S. cerevisiae deletion strains, locus YPR141C, strain kar3, stronger effect = lower value 0.984 | S. cerevisiae deletion strains, locus YPR163C, strain tif3, stronger effect = lower value 0.99 | S. cerevisiae deletion strains, locus YPR167C, strain met16, stronger effect = lower value 0.991 | S. cerevisiae deletion strains, strain wtn01, stronger effect = lower value 0.977 | S. cerevisiae strains, strain wild type, stronger effect = lower value 1.01

Reference: PubChem BioAssay AID1159580 (chemical genetic matrix, 2015)
